According to PubChem BioAssay (NCI):
Where “and” joins values, the source holds several entries; their conditions need not be identical. Equal entries are not always repeated. Compounds without any hit were thinned out: in the full panel of roughly 83,000, 20% have a hit.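 Activity criterion: percent growth below 10, measured after cells in 96-well plates were exposed to a single compound concentration for 48 hours.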 Calls of active or inactive are those of the source.

Tested on: TK-10 renal
Experiment: NCI-60 one-dose screen, 48 h (100 = growth as untreated, 0 = no growth, -100 = all killed)
Settings: 10 µM unless noted

Row | Structure (SMILES) | growth
1 | COc1cc2c(c(OC)c1OC)-c1ccc(OC)c(=O)cc1[C@@H](NC(C)=O)CC2 | 61.7% (inactive) and 52.7% (inactive)
2 | CCN(CC)CCCC(CNc1ccnc2cc(Cl)ccc12)c1ccc(Cl)cc1 (stereo unspecified) | -76.7% (active) and 14.7% (inactive)
3 | N#CCCOc1ccccc1 | 97.2% (inactive)
4 | COc1ccc(/C(C#N)=C/c2ccccn2)cc1 | 104% (inactive) and 117% (inactive)
5 | CCN(CC)C(=S)SSC(=S)N(CC)CC | 96.9% (inactive)
6 | Nc1ccc(N=Nc2ccc(S(=O)(=O)O)cc2)cc1S(=O)(=O)O | 115% (inactive) and 97.6% (inactive)
7 | CCN(CC)CCOc1ccc2c(c1)C(=O)c1cc(OCCN(CC)CC)ccc1-2 | 75.8% (inactive) and 78.1% (inactive)
8 | O=C1OC2(c3ccccc31)c1ccc(O)c(O)c1Oc1c2ccc(O)c1O | 105% (inactive) and 101% (inactive)
9 | O=S(=O)(Nc1ccccc1)C1CCCCC1 | 103% (inactive) and 102% (inactive)
10 | CCNC(=O)Nc1ccc(-c2nc3c(c(N4CCOC[C@@H]4C)n2)CCN(C2COC2)C3)cc1 | 44.4% (inactive) and -22.3% (active)
11 | CC(C)Cc1ccc(C(C)C(=O)NCc2ccc(Cn3c(=O)sn(CCCCl)c3=O)cc2)cc1 (stereo unspecified) | 88% (inactive) and -91.9% (active)
12 | OCc1ccccn1 | 100% (inactive)
13 | CCCCCCCCCCCCCCCc1cc(O)ccc1N | 123% (inactive) and 98.3% (inactive)
14 | Cc1ccc2nc3c(nc2c1)-c1cccc2cccc-3c12 | 83.5% (inactive)
15 | O=[N+]([O-])c1ccc(/C=N\NC(=S)Nc2ccc(F)cc2)cc1 | 109% (inactive) and 107% (inactive)
16 | CCN(CC)C(=O)c1cccnc1 | 97.8% (inactive)
17 | CN1CCN(CCC=C2c3ccccc3Sc3ccc(S(=O)(=O)N(C)C)cc32)CC1 | 70.5% (inactive) and 87.2% (inactive)
18 | Oc1nc(NCCc2ccccc2)sc1/C=C1\C=Nc2ncccc21 | 18.8% (inactive) and 34.2% (inactive)

Row | Structure (SMILES) | growth
19 | COc1cc2nc(N3CCN(C(=O)C4COc5ccccc5O4)CC3)nc(N)c2cc1OC (stereo unspecified) | 86.4% (inactive) and 88.4% (inactive)
20 | c1ccc2cc(C[n+]3ccn(Cc4ccc5ccccc5n4)c3)ccc2c1 | -27% (active) and 80.5% (inactive)
21 | COc1ccc(Cn2c(NCCN=C(N)N)nc(=O)n(Cc3ccc(F)cc3)c2=O)cc1 | 103% (inactive) and 104% (inactive)
22 | O=C(N/N=C/c1cccc2ccccc12)C1CC1 | 131% (inactive) and 121% (inactive)
23 | CC(C)CNC(=O)c1ccccc1C(=O)NC1(C(=O)NCC(C)C)CCCC1 | 111% (inactive) and 114% (inactive)
24 | Cn1c(=O)n(-c2ccc(C(C)(C)C#N)cc2)c2c3cc(-c4cnc5ccccc5c4)ccc3ncc21 | -27.5% (active) and -27.4% (active)
25 | CN(C)c1ccc(C(Cc2ccc3ccccc3n2)Cc2ccc3ccccc3n2)cc1 | 74.1% (inactive) and 121% (inactive)
26 | Cc1ccc(S(=O)(=O)Nc2ccc3cc([N+](=O)[O-])ccc3c2[N+](=O)[O-])cc1 | 78.5% (inactive) and 101% (inactive)
27 | NS(=O)(=O)c1cc2c(cc1Cl)NC(C(Cl)Cl)NS2(=O)=O (stereo unspecified) | 98.5% (inactive) and 121% (inactive)
28 | Nc1ccccc1Nc1ccccc1 | 111% (inactive) and 88.4% (inactive)
29 | c1ccc2c(CC3=NCCN3)cccc2c1 | 114% (inactive) and 108% (inactive)
30 | Clc1ccc(NC(Nc2ccc(Cl)cc2)C(Cl)(Cl)Cl)cc1 | 110% (inactive) and 92.3% (inactive)
31 | CCOc1ccc2c(S(=O)(=O)O)cccc2c1[N+](=O)[O-] | 104% (inactive) and 126% (inactive)
32 | CCN(CC)CCCC(C)N(Cc1ccccc1)CC(O)c1ccc(Cl)cc1 (stereo unspecified) | 91.8% (inactive) and 90.4% (inactive)
33 | Cn1cnc([N+](=O)[O-])c1Sc1ncnc2nc[nH]c12 | 52.8% (inactive) and 44.3% (inactive)
34 | Nc1nc2ncc(CNc3ccc(C(=O)N[C@@H](CCc4nn[nH]n4)C(=O)O)cc3)nc2c(=O)[nH]1 | 111% (inactive) and 109% (inactive)
35 | Oc1c(Cl)cc(Cl)cc1Sc1cc(Cl)cc(Cl)c1O | 46.9% (inactive) and -11.2% (active) and 87.2% (inactive)
36 | O=S1(=O)CC(Br)C(Br)C1 (stereo unspecified) | 40% (inactive) and 63.8% (inactive)
